Measured values taken from PubChem BioAssay AID1839 (Johns Hopkins Ion Channel Center, 2009).
Out of some 2,400 compounds screened, about 220 (9.2%) were called active.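 How the source made its calls: active means signal change above the mean of dofetilide-free buffer controls plus 3 SD, so a positive margin; inactive means the rest.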 This excerpt belongs to a sample that is enriched for actives.

assay: nonspecific flux effects in parental CHO-K1, confirmation, counter-screen for hERG block protection project, cell-based, CHO-K1 parental line, FluxOR thallium flux (AID 1839); conditions: CHO-K1 parental cells, FluxOR thallium flux fluorescence; at 10 µM;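 further: compounds applied alone with no dofetilide to cells lacking hERG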

Compound	signal change vs control minus 3*SD hit threshold (margin above threshold, higher = more increase)
Cc1ccccc1Cn1nc(C)c(NC(=O)c2ccccc2)c1C	11.5% (active)
CCCn1nnnc1SCC(=O)Nc1nnc(CC)s1	-22.9% (inactive)
Cc1[nH]n(-c2ccccc2)c(=O)c1N=Nc1ccc(C(N)=O)cc1	-43.3% (inactive)
CCOc1ccc2nc(N3C(=O)/C(=C/c4ccc(Cl)cc4)NC3=S)sc2c1	-25% (inactive)
O=c1c2ccccc2nc(-c2ccccc2)n1O	-24.1% (inactive)
CN(CCc1ccccn1)C(=O)CCC1CCCN(C(=O)c2ccsc2)C1 (stereo unspecified)	-22.3% (inactive)
COc1ccc(C(=O)CC(=O)C(=O)Nc2ccc(C)c(C)c2)cc1	-27.5% (inactive)
CC(/C=C1\SC(=S)N(NS(=O)(=O)c2ccccc2)C1=O)=C\c1ccccc1	-11.8% (inactive)
COc1cccc(C(=O)CC(=O)C(=O)Nc2ccc(C)cc2Cl)c1	-9.2% (inactive)
C=CCN(c1ccc(Cl)cc1)S(=O)(=O)c1cccc(C(=O)O)c1	-22.9% (inactive)
COc1ccc(NC(=O)C(=O)NNC(=O)C(C)Oc2ccc(Cl)cc2Cl)cc1 (stereo unspecified)	-10.9% (inactive)
O=C(NC(=S)N1CCCc2ccccc21)c1ccccc1	-30.8% (inactive)
CN(Cc1ccccc1)C(=S)NC(=O)c1cccs1	-20.6% (inactive)
CN(NC1OC(=O)c2ccccc21)c1ccccc1[N+](=O)[O-] (stereo unspecified)	-30.9% (inactive)
O=C(Nc1cccc(N=Cc2cc(Cl)cc(Br)c2O)c1)c1ccco1	-5.5% (inactive)
O=C1N2CCSC2=NC1(NS(=O)(=O)c1ccccc1)C(F)(F)F (stereo unspecified)	-19% (inactive)
CC(C)c1ccc(OCC(=O)NN2C(=O)c3ccccc3C2=O)c(Br)c1	-24% (inactive)
O=C(COC(=O)c1cnccn1)c1ccc(Cl)cc1	-30.4% (inactive)
COc1ccc2nc(NC(=S)NC(=O)c3ccco3)sc2c1	0.7% (active)
O=C(NC(=S)Nc1ccccc1Cl)c1csnn1	39.6% (active)
COc1ccc(C)cc1NC(=O)C(=O)NNC(=O)c1ccco1	23.7% (active)
COc1ccc2nc(N3CCCCC3)c(/C=C3\SC(=S)NC3=O)cc2c1	-33% (inactive)
CCOC(=O)c1sc(=S)n2c1[nH]c(=O)c1ccc(C(=O)OC)cc12	27.7% (active)
COC(=O)c1sccc1NC(=S)N1CCN(C)CC1	-34.3% (inactive)
O=C(N/N=C/c1ccc(OC(F)F)cc1)C1=COCCO1	-28.8% (inactive)
CC1=C(C#N)C(Nc2cc(C)ccn2)(C(F)(F)F)C(=O)N1 (stereo unspecified)	-31.1% (inactive)

Compound	signal change vs control minus 3*SD hit threshold (margin above threshold, higher = more increase)
C/C(=N\NC(=S)Nc1c(C)cccc1C)c1cc2ccccc2o1	-26% (inactive)
S=c1nc(-c2ccccc2)[nH]n1-c1ccccc1	16.8% (active)
O=C(O)c1ccc(S(=O)(=O)/N=C2\C=C(Nc3ccccc3F)C(=O)c3ccccc32)cc1	-14.9% (inactive)
Cc1ccc(C(C)NC(=S)NC2CCCCC2)cc1C (stereo unspecified)	1% (active)
S=C(Nc1ccc(Cl)cc1)c1nc2ccccc2s1	10.2% (active)
C=CCN(CC=C)C(=S)NC(=O)c1ccc(C)c(Br)c1	48.9% (active)
Cc1ccc(C(C)NC(=O)c2cccs2)cc1C (stereo unspecified)	-16.2% (inactive)
C=CCn1c(SCc2ccc(C(=O)O)cc2)nc2sc(C)c(C)c2c1=O	7% (active)
O=C(CCc1ccccc1)Nc1nccs1	-33.8% (inactive)
Cc1ccccc1C(=O)NNC(=O)C(=O)Nc1cccc(Cl)c1C	-1.4% (inactive)
O=c1c2cc(Br)ccc2nc(-c2ccc([N+](=O)[O-])cc2)n1O	6.7% (active)
CCOC(=O)/C(C)=N/NC(=O)c1ccc([N+](=O)[O-])cc1	-4.1% (inactive)
O=C(NC(=S)N1CCc2ccccc21)c1ccccc1	-2.8% (inactive)
O=c1c2ccccc2nc(-c2cccc(Cl)c2)n1O	0.8% (active)
CCN(c1ccccc1)S(=O)(=O)c1ccc(NC(=S)NC(=O)c2ccc(Br)o2)cc1	-20.8% (inactive)
CCc1ccc(NC(=S)NC(=O)c2c(-c3ccccc3Cl)noc2C)cc1	-32.8% (inactive)
CCc1ccc(OCC(=O)Nc2ncn[nH]2)cc1	-35.2% (inactive)
O=C(O)c1cc(NN=C2c3ccccc3-c3ccccc32)ccc1Cl	3.2% (active)
O=C(NC(=S)N1CCCc2ccccc21)c1ccc([N+](=O)[O-])cc1	-14.7% (inactive)
Cc1cccc(C(=O)NNC(=S)NC(=O)c2ccccc2)c1	-45% (inactive)
COc1ccc(C(CC(=O)O)NC(=O)C(c2ccccc2)c2ccccc2)cc1 (stereo unspecified)	-32.8% (inactive)
Cc1cccc(NC(=S)NC(=O)c2ccc(Br)o2)c1	9.1% (active)
O=[N+]([O-])c1ccc(Nc2ccccc2F)nc1	-20.1% (inactive)
COc1ccc(-n2c(=S)[nH]c3ccccc3c2=S)cc1	-30.8% (inactive)
CN(C)c1ccc(N=Nc2ccc(C(=O)O)cc2)cc1	-27.2% (inactive)
CCC1CCCCN1C(=S)NC(=O)c1cccc([N+](=O)[O-])c1 (stereo unspecified)	-12.4% (inactive)

Compound	signal change vs control minus 3*SD hit threshold (margin above threshold, higher = more increase)
Cc1cccc(C(=O)NC(=S)N(C)C2CCCCC2)c1	-9.9% (inactive)
Cc1cccc(N=Cc2cc(Br)cc(Cl)c2O)c1	3.2% (active)
CCC(=O)NC(=S)NNC(=O)c1ccccc1[N+](=O)[O-]	-28% (inactive)
CCOC(=O)c1sc(NN=C(C(=O)OC)C(=O)OC)c(C(=O)OCC)c1C	-7.4% (inactive)
COc1ccc(C(=O)CC(=O)C(=O)Nc2ccc(C)cc2Cl)cc1	-13.5% (inactive)
CC(=O)c1ccc(S(=O)(=O)NCc2ccc(C(=O)N(C)CC(=O)Nc3cccc(F)c3)cc2)cc1	-20.8% (inactive)
Fc1cccc2sc(Nc3nnc(-c4ccco4)o3)nc12	-13.8% (inactive)
Cc1ccc(CC23CN4CCN(CC(C4)C2O)C3)c(C)c1 (stereo unspecified)	-14.8% (inactive)
COc1ccccc1CNC(=O)COC(=O)c1ccccn1	-28.9% (inactive)
Cc1ccccc1NC(=O)C(=O)NNC(=O)COc1ccc2ccccc2c1	-2.5% (inactive)
CCc1ccc2[nH]c(=O)c(-c3ccccc3)c(O)c2c1	-28.9% (inactive)
CCOC(=O)/C(C)=N/NC(=O)c1cccc([N+](=O)[O-])c1	-14.2% (inactive)
O=C(NC(=S)Nc1cccc([N+](=O)[O-])c1)c1ccco1	-40.6% (inactive)
O=c1c(-c2ccccc2)[n+]([O-])c2ccccc2n1O	-26.3% (inactive)
COc1ccc(-c2csc(NC(=S)NC(=O)c3ccco3)n2)cc1	-14% (inactive)
Cc1ccc(S(=O)(=O)NC(=S)NC2CCCCC2)cc1	-13% (inactive)
Cc1cc(C)cc(-n2ncc3c2CCCC3NC(=O)c2csnn2)c1 (stereo unspecified)	-40.3% (inactive)
Cc1ccc(-n2c(=S)[nH]c3sc4c(c3c2=O)CCC4)cc1	-20.7% (inactive)
Cc1ccc(NC(=O)C(=O)NNC(=O)c2ccccc2C)cc1Cl	35% (active)
Cc1nnc(C)n1/N=C/c1cc(Br)cc(Br)c1O	-18.1% (inactive)
O=C(Nc1ncc(Br)s1)C(Cc1ccccc1)n1cccc1 (stereo unspecified)	6.9% (active)
COc1cccc(CCNS(=O)(=O)CCNC(=O)c2cccc(OC)c2)c1	-25.6% (inactive)
COc1cccc(C(=O)NNC(=O)C(=O)Nc2cccc(Cl)c2C)c1	-6.7% (inactive)
CC(=O)c1c(N2CCCC2)[nH]c(-c2ccccc2)nc1=S	-21.2% (inactive)
CN(C(=S)NC(=O)c1ccccc1)C1CCCCC1	-23.6% (inactive)
CCOC(=O)C1CCN(C(=O)COC(=O)c2nn(C)c(=O)c3ccccc23)CC1	-33.9% (inactive)

Compound	signal change vs control minus 3*SD hit threshold (margin above threshold, higher = more increase)
CCc1nc2sc3c(c2c(=S)[nH]1)CC(C)(C)OC3	-18.6% (inactive)
Cc1ccccc1NP(=O)(c1ccccc1)c1nc2ccccc2s1 (stereo unspecified)	-31.9% (inactive)
CCCCCOc1ccc(C2C(C(C)=O)=C(C)Nc3ncnn32)cc1OC (stereo unspecified)	-35.5% (inactive)
COCCNC(=O)C1CCN(S(=O)(=O)N2CCC3(CC2)OCCO3)CC1	-40.3% (inactive)
Cc1ccc(C(=O)N2CCN(c3ccccc3)CC2)cc1S(=O)(=O)N1CCCC1	-7.2% (inactive)
C#CCN1C(=O)S/C(=C\c2ccc(-c3ccc(C(=O)O)cc3C)o2)C1=O	-26.1% (inactive)
O=C(NC(=S)Nc1ccccc1Br)c1ccco1	-14.3% (inactive)
CCOc1ccc(N)c(SSc2cc(OCC)ccc2N)c1	-32.6% (inactive)
Cc1nn(-c2ccccc2)c(C)c1S(=O)(=O)O	-23.2% (inactive)
C=CCN(CC=C)C(=S)NC(=O)c1ccc(-c2ccccc2)cc1	-9.3% (inactive)
CN1C(=O)CSc2ccc(NC(=O)N3CCc4ccccc43)cc21	-32.3% (inactive)
C/C(=N\NC(=O)c1cc2ccccc2cc1O)c1ccccn1	-32.4% (inactive)
S=c1nc(SCc2ccccc2)[nH]c2ccccc12	40.3% (active)
COC(=O)c1sc(NC(=S)NC(=O)c2ccccc2F)nc1C	-6.2% (inactive)
COc1ccc(S(=O)(=O)N2CCN(C(=O)CNC(=O)c3ccc4c(c3)OCO4)CC2)cc1	-26.4% (inactive)
CC(C)c1nc2sc3c(=S)nc[nH]c3c2c2c1CCC2	-10.6% (inactive)
COc1cc(C2NC(=O)NC(O)(C(F)(F)F)C2C(C)=O)cc(OC)c1OC (stereo unspecified)	-34.1% (inactive)
CNC(=S)Nc1sc2c(c1C(=O)OC)CCC2	-15.1% (inactive)
COc1ccc(NC(=S)Nc2ccccn2)cc1	-35.9% (inactive)
CCC1CCc2c(sc(NC(=O)C3CC=CCC3C(=O)O)c2C#N)C1 (stereo unspecified)	-5.5% (inactive)
S=c1[nH]c(-c2ccccc2)cs1	16.2% (active)
Cc1ccc(Nc2cc(C)nn2-c2nc(C)cc(=O)[nH]2)cc1	15.1% (active)
COc1cccc(-c2nnc(Nc3nc4c(F)cccc4s3)o2)c1	-7.5% (inactive)
